In assay [1] the target is Progesterone receptor (Homo sapiens) (UniProt P06401). Put plainly: qHTS assay to identify small molecule antagonists of the progesterone receptor (PR) signaling pathway (AID 1346795; active = well fitted inhibition curve with a large enough effect in the signal ratio in the repeat runs, not every such curve was filed as active; the % refers to the signal ratio; also: potency is read from the fitted curve at half-maximal effect). The essentials: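 Fluorescence intensity measured 2 hr after adding beta-lactamase FRET substrate to PR-UAS-bla HEK293T cells that had been co-treated 16 hr with compound and 1 nM R5020 (final concentration) in 2% charcoal-stripped FBS.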
Sequence of Progesterone receptor (Homo sapiens) (P06401 whole entry, looked up): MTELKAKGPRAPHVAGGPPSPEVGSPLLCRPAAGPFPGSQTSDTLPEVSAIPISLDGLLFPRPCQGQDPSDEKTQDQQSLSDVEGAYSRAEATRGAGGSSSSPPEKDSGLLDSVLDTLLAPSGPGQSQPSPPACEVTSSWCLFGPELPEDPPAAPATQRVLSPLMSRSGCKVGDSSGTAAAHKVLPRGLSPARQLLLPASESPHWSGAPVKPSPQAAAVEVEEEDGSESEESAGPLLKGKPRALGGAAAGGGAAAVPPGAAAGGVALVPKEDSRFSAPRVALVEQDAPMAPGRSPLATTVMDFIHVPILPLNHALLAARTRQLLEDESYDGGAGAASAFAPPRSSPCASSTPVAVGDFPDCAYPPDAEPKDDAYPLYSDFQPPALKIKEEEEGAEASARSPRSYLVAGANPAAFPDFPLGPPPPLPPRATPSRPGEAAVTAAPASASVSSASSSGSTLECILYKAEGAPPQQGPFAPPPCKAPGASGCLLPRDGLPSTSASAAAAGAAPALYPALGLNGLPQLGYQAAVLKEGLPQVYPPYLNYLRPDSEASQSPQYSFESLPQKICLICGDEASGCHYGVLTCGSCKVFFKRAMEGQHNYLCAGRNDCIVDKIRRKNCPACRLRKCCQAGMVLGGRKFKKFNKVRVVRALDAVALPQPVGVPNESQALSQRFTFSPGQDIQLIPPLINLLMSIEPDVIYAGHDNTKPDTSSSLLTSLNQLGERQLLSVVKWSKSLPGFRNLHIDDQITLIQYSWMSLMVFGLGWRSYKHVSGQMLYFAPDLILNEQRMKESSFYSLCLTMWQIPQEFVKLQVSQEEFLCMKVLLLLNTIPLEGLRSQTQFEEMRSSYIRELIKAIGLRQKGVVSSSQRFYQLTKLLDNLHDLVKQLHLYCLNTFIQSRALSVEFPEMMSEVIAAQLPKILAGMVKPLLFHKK

Assay [2] is described as follows: qHTS assay to identify small molecule antagonists of the progesterone receptor (PR) signaling pathway - cell viability counter screen (AID 1346798). Also: series mostly up to about 92 µM; nearly all actives have a fitted effect of over 50% in size. The essentials:
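CellTiter-Glo luminescence; PR-UAS-bla HEK293T, 3,000 cells/well; compound + R5020, 16 hr, 37C/5% CO2; 30 min RT before read.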
On the technique in general: Quantitative high-throughput screening tests each substance at several concentrations.

Assay [3] is described as follows: qHTS assay to identify small molecule agonists of the progesterone receptor (PR) signaling pathway - cell viability counter screen (AID 1346799; calls by dose curve; also: nearly all actives have a fitted effect of over 45% in size). The essentials: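 In parallel with the beta-lactamase readout, cytotoxicity toward PR-UAS-bla HEK293T cells was measured by CellTiter-Glo luminescence following 16 hr compound incubation in 2% charcoal-stripped FBS medium.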

A short description of assay [4]: qHTS assay to identify small molecule antagonists of the TGF-beta/Smad signaling pathway - cell viability counter screen (AID 1346824). Also: nearly all actives have a fitted effect of over 50% in size. The essentials: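 SBE-bla HEK 293T cells, incubated overnight, then compound plus 0.25 ng/mL TGF-beta1 (stock added) for 5 hr at 37 C. Viability was read in the same wells by CellTiter-Glo luminescence after 30 min at room temperature.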

Assay [5] in a line: qHTS assay to identify small molecule agonists of the TGF-beta/Smad signaling pathway - cell viability counter screen (AID 1346829). Also: top concentration of the series differs between compounds; nearly all actives have a fitted effect of over 45% in size. The gist of the method: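 Here the cytotoxicity of library compounds is measured in SBE-bla HEK 293T cells treated for 5 hr, using CellTiter-Glo added to wells already read for the beta-lactamase reporter.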
A short description of assay [6]: qHTS assay to identify small molecule agonists of the TGF-beta/Smad signaling pathway (AID 1346859; active = well fitted activation curve with a large enough effect in the signal ratio in the repeat runs, not every such curve was filed as active; the % refers to the signal ratio; also: series mostly up to about 77 µM). The gist of the method: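 After overnight seeding, SBE-bla HEK 293T cells are dosed with compounds in DMSO and kept 5 hr at 37 C, 5% CO2. LiveBLAzer-type FRET substrate is then applied for 2 hr at room temperature.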
Assay [7] addresses Thyrotropin-releasing hormone receptor (Homo sapiens) (UniProt P34981). Put plainly: qHTS assay to identify small molecule agonists of the thyrotropin-releasing hormone receptor (TRHR) signaling pathway (AID 1346891; calls by dose curve; also: series mostly up to about 58 µM). The gist of the method: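 Compounds were tested as agonists at 15 concentrations, in triplicate, on TRHR-Hek293 cells; calcium-sensitive dye fluorescence was recorded for 3 min following addition.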

The nature of assay [8]: Human pregnane X receptor (PXR) small molecule agonists, qHTS cell viability counter screen (AID 1346977). Also: nearly all actives have a fitted effect of over 50% in size. Also: potency is read from the fitted curve at half-maximal effect. The gist of the method:
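Viability counter screen: CellTiter-Fluor signal in PXR-Luc HepG2 cells, 24hr compound exposure, 37C, 5% CO2.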

Assay [9] is described as follows: Caspase-3/7 induction in HepG2 cells by small molecules, qHTS assay (AID 1346978). Also: nearly all actives have a fitted effect of over 15% in size. The gist of the method: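 Wild-type HepG2 cells, 2,000/well, settled 5 hr at 37 C and 5% CO2, then compound-treated for 17 hr; caspase-3/7 activity read by luminescent Caspase-Glo 3/7 after 30 min at room temperature.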
Assay [10] in a line: Caspase-3/7 induction in CHO-K1 cells by small molecules, qHTS cell viability counter screen (AID 1346979). Also: nearly all actives have a fitted effect of over 35% in size. Also: potency is read from the fitted curve at half-maximal effect. The essentials: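 Viability readout by fluorescence (CellTiter-Fluor) on wild-type CHO-K1 cells exposed for 16hr at 37C and 5% CO2 to compounds delivered in DMSO; reagent incubated 1hr before reading.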
The nature of assay [11]: Caspase-3/7 induction in HepG2 cells by small molecules, qHTS cell viability counter screen (AID 1346981). Also: nearly all actives have a fitted effect of over 30% in size. Also: potency is read from the fitted curve at half-maximal effect. The essentials: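 Wild-type HepG2 cells (2,000/well) were allowed to settle for 5 hr at 37 C, 5% CO2, then dosed with compounds in DMSO by pin transfer. After 16 hr at 37 C, CellTiter-Fluor was added and fluorescence read 1 hr later.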
Assay [12] addresses Nuclear receptor subfamily 1 group I member 2 (Homo sapiens) (UniProt O75469). Put plainly: Human pregnane X receptor (PXR) small molecule agonists, qHTS assay (AID 1346982). Also: nearly all actives have a fitted effect of over 35% in size. Also: potency is read from the fitted curve at half-maximal effect. The gist of the method:
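PXR-Luc HepG2 cells (CYP3A4 promoter-driven luciferase) were seeded in medium with 5% charcoal-stripped FBS, left 5 hr at 37 C, then exposed to compounds in DMSO for 24 hr. Luminescence was read after ONE-Glo addition.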

For assay [13] the target is unchanged. Put plainly: CYP3A4 induction through human pregnane X receptor (PXR) by small molecules, qHTS assay (AID 1346984). Also: nearly all actives have a fitted effect of over 40% in size. The essentials:
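DPX-2 cells (HepG2 co-transfected with PXR and CYP3A4 promoter-luciferase) treated with compounds 24 h at 37C; luciferin-IPA CYP3A4 substrate 3uM final added for 3 h, then One-Glo; luminescence read. qHTS format.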

For assay [14] the target is unchanged. Put plainly: Human pregnane X receptor (PXR) activation by small molecules, qHTS assay (AID 1346985). Also: nearly all actives have a fitted effect of over 40% in size. Also: potency is read from the fitted curve at half-maximal effect. The essentials:
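DPX-2 cells (HepG2 co-transfected with a PXR response element and a CYP3A4-promoter luciferase construct) were seeded at 2,000 per well, rested 5 hr at 37C, then exposed to DMSO-dissolved compounds for 24 hr. Activation was read as luciferase luminescence.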

In assay [15] the target is Cytochrome P450 2D6 (Homo sapiens) (UniProt P10635). Put plainly: Cytochrome P450 Family 2 Subfamily D Member 6 (CYP2D6) small molecule antagonists: luciferase reporter qHTS assay (AID 1671196). Also: series mostly up to about 120 µM; nearly all actives have a fitted effect of over 50% in size. The essentials:
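CYP2D6 enzyme–substrate mix was held with compound for 10 min at room temperature, then NADPH regeneration solution was added and the reaction ran 1 h at room temperature. Luciferin product was detected by luminescence after 20 min with detection reagent.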

Assay [16] has as its target Cytochrome P450 2C19 (Homo sapiens) (UniProt P33261). Put plainly: Cytochrome P450 Family 2 Subfamily C Member 19 (CYP2C19) small molecule antagonists: luciferase reporter qHTS assay (AID 1671197). Also: nearly all actives have a fitted effect of over 65% in size. Also: potency is read from the fitted curve at half-maximal effect. The essentials:
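Light output is proportional to CYP2C19 activity: proluciferin substrate is converted to luciferin, then detected by a luciferin detection reagent that also stops the 1 h, 37C NADPH-driven reaction. Ketoconazole serves as positive control.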
For orientation: In a reporter assay the amount or activity of a reporter protein is the signal.

Assay [17] addresses Cytochrome P450 2C9 (Homo sapiens) (UniProt P11712). Put plainly: Cytochrome P450 Family 2 Subfamily C Member 9 (CYP2C9) small molecule antagonists: luciferase reporter qHTS assay (AID 1671198). Also: nearly all actives have a fitted effect of over 50% in size. Also: potency is read from the fitted curve at half-maximal effect. The essentials: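 P450-Glo proluciferin substrate with CYP2C9 enzyme; 10 min RT preincubation, then NADPH regeneration 1 h at 37C; luciferin detection reagent 20 min RT, luminescence in relative luminescence units.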

Assay [18] in a line: Caspase-3/7 induction in CHO-K1 cells by small molecules, qHTS assay (AID 1346980). Also: nearly all actives have a fitted effect of over 15% in size. Also: potency is read from the fitted curve at half-maximal effect. The gist of the method: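 Wild-type CHO-K1 cells exposed to compounds for 17hr at 37 C, 5% CO2. Caspase-3/7 activity then measured by Caspase-Glo 3/7 luminescence after 30min at room temperature.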
The target of assay [19] is Thyrotropin-releasing hormone receptor (Homo sapiens) (UniProt P34981). Put plainly: qHTS assay to identify small molecule antagonists of the thyrotropin-releasing hormone receptor (TRHR) signaling pathway (AID 1346877; active = well fitted inhibition curve with a large enough effect in the repeat runs, not every such curve was filed as active; also: series mostly up to about 51 µM). The essentials: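 TRHR-expressing HEK293 cells were seeded, cultured 18 h at 37 °C, then loaded with calcium dye for 2 h. Compounds were pre-incubated 5 min at room temperature before 1 nM TRH (final) was added, and kinetic fluorescence was recorded for 3 min.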
Sequence of Thyrotropin-releasing hormone receptor (Homo sapiens) (P34981 whole entry, looked up): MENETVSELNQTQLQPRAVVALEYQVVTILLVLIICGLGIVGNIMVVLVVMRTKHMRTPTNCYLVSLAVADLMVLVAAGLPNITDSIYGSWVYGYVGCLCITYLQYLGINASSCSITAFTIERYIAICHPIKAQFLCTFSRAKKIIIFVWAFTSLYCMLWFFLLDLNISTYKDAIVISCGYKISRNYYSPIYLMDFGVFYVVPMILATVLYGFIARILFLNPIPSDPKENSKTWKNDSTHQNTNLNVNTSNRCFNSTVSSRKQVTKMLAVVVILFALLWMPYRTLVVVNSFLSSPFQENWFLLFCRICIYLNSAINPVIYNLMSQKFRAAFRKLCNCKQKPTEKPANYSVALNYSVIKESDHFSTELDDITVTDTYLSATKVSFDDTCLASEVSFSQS

Values joined by “and” are separate entries in the source; they are usually repeats but may differ in a detail not shown here. Identical values can stand only once. Inconclusive results are not listed. A structure can be active in one record and inactive in another. Active and inactive are the calls of the source. Unless noted, calls follow the shape of the dose curve; as a rule, active = well fitted curve in the direction sought with a large enough effect in the repeat runs; inconclusive = weak or mixed curves; inactive = no such curve, though single readings can be large; an effect the other way counts as inactive or inconclusive.

Sequence of Cytochrome P450 2C9 (Homo sapiens) (P11712 whole entry, looked up): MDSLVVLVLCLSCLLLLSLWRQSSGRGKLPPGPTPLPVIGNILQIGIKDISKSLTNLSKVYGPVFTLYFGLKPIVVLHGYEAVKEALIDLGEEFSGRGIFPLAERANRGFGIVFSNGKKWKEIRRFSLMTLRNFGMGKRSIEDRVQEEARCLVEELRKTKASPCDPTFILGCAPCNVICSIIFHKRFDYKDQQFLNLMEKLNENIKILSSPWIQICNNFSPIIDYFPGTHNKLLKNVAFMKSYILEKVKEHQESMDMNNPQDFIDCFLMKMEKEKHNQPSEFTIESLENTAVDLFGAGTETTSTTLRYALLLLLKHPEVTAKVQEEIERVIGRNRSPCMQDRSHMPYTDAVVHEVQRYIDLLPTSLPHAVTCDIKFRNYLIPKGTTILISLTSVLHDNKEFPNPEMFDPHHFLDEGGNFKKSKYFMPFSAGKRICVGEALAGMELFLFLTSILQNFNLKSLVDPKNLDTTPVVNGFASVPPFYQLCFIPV
Sequence of Cytochrome P450 2C19 (Homo sapiens) (P33261 whole entry, looked up): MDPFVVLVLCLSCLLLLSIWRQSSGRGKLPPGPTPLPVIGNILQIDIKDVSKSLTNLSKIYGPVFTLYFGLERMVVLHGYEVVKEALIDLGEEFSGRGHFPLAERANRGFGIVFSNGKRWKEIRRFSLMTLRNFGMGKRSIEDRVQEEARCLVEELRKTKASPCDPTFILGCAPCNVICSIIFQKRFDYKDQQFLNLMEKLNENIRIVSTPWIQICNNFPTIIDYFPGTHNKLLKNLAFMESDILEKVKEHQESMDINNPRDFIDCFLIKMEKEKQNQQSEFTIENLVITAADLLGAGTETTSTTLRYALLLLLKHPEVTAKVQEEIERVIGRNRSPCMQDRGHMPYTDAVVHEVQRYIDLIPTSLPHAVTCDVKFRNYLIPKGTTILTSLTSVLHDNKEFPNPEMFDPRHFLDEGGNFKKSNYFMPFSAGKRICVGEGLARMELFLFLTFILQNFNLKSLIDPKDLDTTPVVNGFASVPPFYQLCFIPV
Sequence of Cytochrome P450 2D6 (Homo sapiens) (P10635 whole entry, looked up): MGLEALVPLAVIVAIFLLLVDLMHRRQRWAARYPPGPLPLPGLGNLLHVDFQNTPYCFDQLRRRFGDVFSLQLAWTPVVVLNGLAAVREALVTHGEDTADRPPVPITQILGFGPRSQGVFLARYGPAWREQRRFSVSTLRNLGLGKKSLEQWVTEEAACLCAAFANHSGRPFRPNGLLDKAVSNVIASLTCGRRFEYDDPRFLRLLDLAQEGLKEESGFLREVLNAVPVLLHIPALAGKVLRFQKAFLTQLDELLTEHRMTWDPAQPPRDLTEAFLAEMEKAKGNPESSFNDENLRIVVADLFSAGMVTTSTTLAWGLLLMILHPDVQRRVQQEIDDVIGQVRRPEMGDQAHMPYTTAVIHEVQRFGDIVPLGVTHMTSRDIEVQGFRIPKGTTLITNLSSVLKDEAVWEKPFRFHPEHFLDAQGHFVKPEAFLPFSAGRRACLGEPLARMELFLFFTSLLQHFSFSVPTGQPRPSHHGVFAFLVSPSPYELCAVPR
Sequence of Nuclear receptor subfamily 1 group I member 2 (Homo sapiens) (O75469 whole entry, looked up): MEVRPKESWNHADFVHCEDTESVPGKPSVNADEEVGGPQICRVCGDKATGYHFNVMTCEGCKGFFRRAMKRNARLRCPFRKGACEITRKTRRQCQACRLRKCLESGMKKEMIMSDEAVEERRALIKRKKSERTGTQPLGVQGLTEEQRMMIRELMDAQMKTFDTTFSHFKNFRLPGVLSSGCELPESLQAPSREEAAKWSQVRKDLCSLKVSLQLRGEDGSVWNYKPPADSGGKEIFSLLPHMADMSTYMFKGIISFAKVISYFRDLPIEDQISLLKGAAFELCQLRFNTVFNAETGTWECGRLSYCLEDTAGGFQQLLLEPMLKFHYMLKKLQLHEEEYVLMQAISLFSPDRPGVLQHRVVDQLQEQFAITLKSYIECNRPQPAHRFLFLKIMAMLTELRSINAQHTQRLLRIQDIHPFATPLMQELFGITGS

In the case of `CC(=O)Oc1c(C)c(C)c2c(c1C)CC[C@@](C)(CCC[C@H](C)CCC[C@H](C)CCCC(C)C)O2`, the Potency result in assay [1], in assay [2], in [3], in [4], in assay [5] and in assay [7] was “inactive” each time. For the same molecule, the Potency result in [8], in [9], in assay [10], in assay [11], in assay [12] and in [13] was “inactive” each time. In addition, the Potency entry in assay [14], in assay [15], in [16] and in [17] was “inactive” throughout. In addition, the call in [6] was inactive.
`O=S1(=O)CCCO1`: the Potency result in [1], in assay [2], in assay [3], in [4], in [5] and in assay [8] was “inactive” throughout. Besides, the Potency entry in assay [9], in assay [10], in assay [18], in assay [11], in assay [12] and in assay [15] was “inactive” each time. Besides, the Potency result in assay [16] and in assay [17] was “inactive” in each case. The molecule was classed as inactive in [6].
In the case of `Cc1cccc(Nc2ccccc2C(=O)O)c1C`, the Potency result in assay [2], in assay [3], in [4], in assay [5], in [19] and in [7] was “inactive” in each case. Moreover, the Potency entry in assay [8], in assay [9], in [10], in [18], in assay [11] and in [15] was “inactive” each time. The Potency entry in assay [16] was “inactive”. Besides, the outcome in assay [6] was inactive. The Potency in [17] was 31.7 µM (active) and 30.9 µM (active).
For the molecule `CC1(C)O[C@@H]2C[C@H]3[C@@H]4C[C@H](F)C5=CC(=O)C=C[C@]5(C)[C@@]4(F)[C@@H](O)C[C@]3(C)[C@]2(C(=O)CO)O1`, the Potency entry in assay [1], in assay [2], in assay [4], in assay [5], in assay [19] and in [7] was “inactive” each time. The Potency entry in assay [8], in assay [10], in [11], in assay [15] and in assay [16] was “inactive” in each case. Also, in assay [6], the molecule was called inactive. The Potency in assay [12] was 24.3 µM (active) and 8.41 µM (active); in assay [14], 15.8 µM (active); in assay [17] it was 39.9 µM (active).
Consider `O=Cc1ccccc1C=O`, for which the Potency result in assay [1], in [2], in assay [3], in assay [4], in [5] and in assay [7] was “inactive” throughout. Moreover, the Potency entry in [13], in assay [14], in assay [15] and in assay [16] was “inactive” throughout. The call in assay [6] was inactive. Further, the Potency in [8] is 48.6 µM (active) and inactive; in assay [10], 15.4 µM (active) and inactive; in [18], 21.7 µM (active) and inactive; in [11], 30.6 µM (active) and inactive; in assay [12] it was 19.3 µM (active) and inactive; in assay [17] it was 35.6 µM (active) and inactive.
Regarding `CC(=O)O[C@]1(C(C)=O)CC[C@H]2[C@@H]3C=C(Cl)C4=CC(=O)CC[C@]4(C)[C@H]3CC[C@@]21C`, the Potency entry in assay [1], in assay [2], in assay [4], in [5], in assay [7] and in [8] was “inactive” each time. Further, the Potency entry in assay [9], in assay [18], in assay [13], in assay [14] and in [15] was “inactive” in each case. Also, the Potency was 61 µM (active) in assay [10]; 61 µM (active) and inactive in assay [11]; 68.5 µM (active) and inactive in [12]; 12.6 µM (active) and 4.36 µM (active) in assay [16]; 20 µM (active) and 15.5 µM (active) in [17].
With `Clc1ccc(Sc2cc(Cl)c(Cl)cc2Cl)cc1`, the Potency in assay [1] is 24.3 µM (active); in assay [12] it was 59.5 µM (active) and inactive; in assay [16] it was 6.92 µM (active) and 3.17 µM (active). In addition, the Potency result in assay [2], in [3], in [4], in [5], in [7] and in [8] was “inactive” each time. In addition, the Potency entry in [9], in assay [10], in assay [11], in assay [15] and in assay [17] was “inactive” in each case. In [6], the molecule was called inactive.

Values taken from PubChem BioAssay (Tox21).
